The values below come from ChEMBL document CHEMBL3988442, “University of Dundee, Small-Polar-MMV Screening Library” (2021).

Assay [1] addresses T1, Aspartate--tRNA(Asp/Asn) ligase (Mycobacterium tuberculosis (strain ATCC 25618 / H37Rv)) (UniProt P9WFW3).
T1 sequence (whole entry): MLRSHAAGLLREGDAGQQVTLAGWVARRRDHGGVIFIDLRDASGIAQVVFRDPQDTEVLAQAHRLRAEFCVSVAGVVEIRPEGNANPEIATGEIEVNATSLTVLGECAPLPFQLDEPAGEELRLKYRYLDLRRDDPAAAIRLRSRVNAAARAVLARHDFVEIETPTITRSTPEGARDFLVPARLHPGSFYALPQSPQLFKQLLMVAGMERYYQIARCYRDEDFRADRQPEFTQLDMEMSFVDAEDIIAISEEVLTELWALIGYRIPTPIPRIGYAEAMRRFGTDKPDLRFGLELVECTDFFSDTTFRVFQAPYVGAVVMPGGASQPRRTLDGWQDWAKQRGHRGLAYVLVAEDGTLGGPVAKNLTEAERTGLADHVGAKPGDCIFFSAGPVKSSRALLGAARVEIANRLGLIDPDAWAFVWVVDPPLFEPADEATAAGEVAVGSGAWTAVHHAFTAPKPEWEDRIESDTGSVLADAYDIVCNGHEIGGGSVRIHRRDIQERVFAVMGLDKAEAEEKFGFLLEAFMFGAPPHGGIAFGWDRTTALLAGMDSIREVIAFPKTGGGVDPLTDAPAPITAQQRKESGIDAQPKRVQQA
Briefly: Assay for Asp RNA synthetase-1 from Mycobacterium tuberculosis. To be noted: 30 µM. Set-up: scale not given: direction of the effect not stated beside the values. It is filed as functional.

Assay [2] deals with Shiga toxin 2 (Escherichia coli O157:H7) (UniProt P09385+P09386). Briefly: E. coli 0.157:H7 Shiga Toxin SOP - stx2 screening assay. The class given is functional. Also noted: scale not given: direction of the effect not stated beside the values. To be noted: 30 µM.

Turning to `Clc1ccc(CN2CCCC(Cn3cncn3)C2)c2ncccc12` (stereo unspecified), the Percent Effect in assay [1] was 2.62%; in assay [2], -50.6%.

For the compound `Cc1nc(C)n(CC2CCCN2Cc2cn(-c3ccccc3)nn2)n1` (stereo unspecified), the figures for the Percent Effect in assay [1] and in assay [2] were -2.81% and -8.85%, respectively.

For the compound `Cc1ccc(CNCCOc2ccc(S(C)(=O)=O)cc2)cc1`, the Percent Effect is 1.28% in assay [1] and -76.7% in assay [2].

With `Cc1cc(CN(C)C(=O)C2CCS(=O)(=O)C2)no1` (stereo unspecified), the figures for the Percent Effect in assay [1] and in assay [2] were -3.37% and -1.66%, respectively.

For the compound `CN1CC(=O)N(c2ccsc2)CC12CCN(S(C)(=O)=O)C2` (stereo unspecified), the Percent Effect in assay [1] is -0.605%; in assay [2] it was 0.893%.

For the compound `CCC(=O)Nc1nnc(CCCOc2ccccc2)s1`, the Percent Effect in assay [1] was -2.47%; in assay [2], -12%.

With `CCn1nc(C)c2nc(C(C)C)nc(NCCOC)c21`, the Percent Effect was -2.09% in assay [1] and -4.71% in assay [2].

In the case of `CC[C@H](C)Nc1nccc(-c2cnc3sc(C)c(C)n3c2=O)n1`, the Percent Effect in assay [1] is 0.808%; in assay [2], -27.1%.

Take `CC(C)(C)c1cn2nc(N3CCC[C@@H]3CO)sc2n1`: the figures for the Percent Effect in assay [1] and in assay [2] were -3.63% and -8.45%, respectively.

As to `O=C(Cc1ccc(O)c(Cl)c1)N1CCCCC1CCn1cccn1` (stereo unspecified), the Percent Effect in assay [1] was -0.725%; in assay [2] it was -11.4%.

As for `O=C(NCc1csc(Br)c1)c1ccncc1`, the Percent Effect is -0.335% in assay [1] and -44.3% in assay [2].

On to `CCOc1ccccc1Nc1nc2c(C)nn(C)c2c(=O)n1C`, for which the Percent Effect is 1.66% in assay [1] and -24.7% in assay [2].

Consider `Cc1ccc(C(=O)N2CCN(CCc3cccs3)CC2)c(=O)[nH]1`, for which the figures for the Percent Effect in assay [1] and in assay [2] were -1.83% and -29.5%, respectively.

Regarding `COCc1cc(O)nc(C2CCCN(Cc3cc(OC)ccc3F)C2)n1` (stereo unspecified), the Percent Effect in assay [1] came out at 1.71%; in assay [2] it was 17.7%.

As to `CCc1nccn1C1CCCN(C(=O)Cc2n[nH]c3ccccc23)C1` (stereo unspecified), the Percent Effect in assay [1] is 0.83%; in assay [2], 13.1%.

For the compound `Cc1scc(C(=O)N2CCC3(CCCN(C)C3=O)C2)c1-c1ccccc1` (stereo unspecified), the figures for the Percent Effect in assay [1] and in assay [2] were 2.02% and 8.94%, respectively.

As to `Cc1cc(NCc2cc3n(n2)CCCN(S(C)(=O)=O)C3)ncn1`, the Percent Effect in assay [1] was -7.29%; in assay [2], 25.2%.

As to `CCC(CNC(=O)c1ccc(=O)[nH]n1)N1CCc2ccccc2C1` (stereo unspecified), the Percent Effect was 2.11% in assay [1] and -11.6% in assay [2].

In the case of `CCc1nc(C2CCCN2C(=O)CCc2ccc3c(c2)OCO3)no1` (stereo unspecified), the Percent Effect in assay [1] was 3.41%; in assay [2] it was 6.69%.

As for `O=C(Nc1cc(F)ccc1OCC1CCCO1)c1ccc(O)nc1` (stereo unspecified), the Percent Effect in assay [1] is 5.1%; in assay [2], 33.8%.

Take `CN1CCC(CCNC(=O)c2ccc(N(C)S(C)(=O)=O)cc2Cl)CC1`: the Percent Effect in assay [1] was 1.1%; in assay [2], -50.8%.

As for `CN1CCCC2(CCN(C(=O)CCn3cncn3)C2)C1=O` (stereo unspecified), the Percent Effect in assay [1] was -4.51%; in assay [2] it was 27.3%.

For `CC(c1nc(C2CC2)no1)N1CCN(Cc2ccccc2F)CC1` (stereo unspecified), the Percent Effect in assay [1] was -7.52%; in assay [2], 8.03%.

`CC(NCc1ccncc1)c1cc(F)ccc1N1CCN(C)CC1` (stereo unspecified): the results for the Percent Effect in assay [1] and in assay [2] were 0.183% and -4.73%, respectively.

With `CCc1nc2ccccc2c(=O)n1CC1(O)CCN(S(C)(=O)=O)CC1`, the Percent Effect in assay [1] is 4.54%; in assay [2], -2.21%.

As to `CCc1nc(CN2CCN(c3ncnc4cc(F)ccc34)CC2)no1`, the Percent Effect in assay [1] was -1.46%; in assay [2], -69.6%.

In the case of `O=C(Nc1nncs1)NC1CCOc2ccccc21` (stereo unspecified), the values for the Percent Effect in assay [1] and in assay [2] were 5.22% and -45.8%, respectively.

For `Cc1csc(C2CCCN(C(=O)c3cc(Cl)c[nH]3)C2)n1` (stereo unspecified), the Percent Effect was -3.61% in assay [1] and 29.7% in assay [2].

With `CC(C)c1noc(CCC(=O)NCC2CCOC2)n1` (stereo unspecified), the Percent Effect in assay [1] is -0.573%; in assay [2] it was -7.84%.

For the compound `Cc1ccc(C(=O)N2CCCS2(=O)=O)cc1Cl`, the Percent Effect in assay [1] was -5.6%; in assay [2] it was -5.68%.

As for `Cc1ccccc1CN1CCC(NCC2CNc3ccnn3C2)CC1` (stereo unspecified), the Percent Effect was 0.127% in assay [1] and -38.1% in assay [2].

On to `Cc1cnc2c(c1NCc1ccncc1)c(=O)n(C)c(=O)n2C`, for which the Percent Effect in assay [1] was -5.41%; in assay [2], 1.78%.

Regarding `CC(CNc1cncc(-n2cccn2)n1)N(C)c1ccccc1` (stereo unspecified), the Percent Effect came out at 2.34% in assay [1] and 7.51% in assay [2].

`CCc1n[nH]c(C2CN(C(=O)c3cc4c(s3)CCCC4)CCO2)n1` (stereo unspecified): the results for the Percent Effect in assay [1] and in assay [2] were -1.69% and 4.53%, respectively.

Consider `COCCOc1ncccc1CNCc1c(C)nn(C)c1N(C)C`, for which the Percent Effect in assay [1] was -5.91%; in assay [2], 7.43%.

`CN(Cc1cccnc1)C1CC2(CCN(c3ccccn3)CC2)C1`: the results for the Percent Effect in assay [1] and in assay [2] were 2.16% and -47.1%, respectively.

Turning to `Cc1ccc(C(C)NC(=O)Nc2ccccc2CN2CCOCC2)o1` (stereo unspecified), the Percent Effect is -6.02% in assay [1] and 17.3% in assay [2].

On to `Cc1cc(C2CCCN(C(=O)c3c(C)noc3C)C2)n[nH]1` (stereo unspecified), for which the values for the Percent Effect in assay [1] and in assay [2] were -1.62% and 8.79%, respectively.

Take `Cc1nc(C)n(CC2CCCCN2CCS(C)(=O)=O)n1` (stereo unspecified): the Percent Effect was -3.09% in assay [1] and -15.8% in assay [2].

For `Cn1cc(C2CCCN2C(=O)c2ccc(Br)o2)cn1` (stereo unspecified), the figures for the Percent Effect in assay [1] and in assay [2] were -1.8% and 28.5%, respectively.

In the case of `CC1CCCN(CC(=O)N2CCC(c3ncc4c(n3)CCNC4)CC2)C1` (stereo unspecified), the Percent Effect is -2.22% in assay [1] and -1.44% in assay [2].

As to `CCOc1c(Cl)cccc1NCc1cc(C)on1`, the Percent Effect is -1.21% in assay [1] and -64.7% in assay [2].

Consider `CNC1CCCN(Cc2noc(C3CC3)n2)C1` (stereo unspecified), for which the Percent Effect was -0.881% in assay [1] and -5.27% in assay [2].

Regarding `Cn1cnnc1C1CCN(c2cncc(-n3cccn3)n2)CC1`, the Percent Effect in assay [1] is 0.324%; in assay [2] it was -33.6%.

As to `O=C(CCNC(=O)c1ccoc1)NCc1ccccc1F`, the Percent Effect in assay [1] turned out to be 1.27%; in assay [2], 11.5%.

With `CC(C)C(=O)N1CCN(Cc2csc(-c3ncccn3)n2)CC1`, the Percent Effect in assay [1] was -4.22%; in assay [2], 0.445%.

As to `CCS(=O)(=O)N1CCc2ccc(NC(=O)Nc3ccc(F)cc3F)cc21`, the Percent Effect is 1.65% in assay [1] and -10.5% in assay [2].

Regarding `CN(C)C(=O)N1CCN(CCn2nc3ccccn3c2=O)CC1`, the Percent Effect in assay [1] was -3.02%; in assay [2], -19.4%.
